Data on 26 compounds can be found in PubChem BioAssay (NCATS).

Molecules are shown by their SMILES. Records with an inconclusive call do not appear. Calls of active or inactive are those of the source. Unless noted, calls follow the shape of the dose curve; as a rule, active = well fitted curve in the direction sought with a large enough effect; inconclusive = small, poorly fitted or top-dose-only effect, or another doubt; inactive = no such curve, though single readings can be large; an effect the other way counts as inactive or inconclusive.

The target of test [1] is Cytochrome P450 3A4 (Homo sapiens) (UniProt P08684). Briefly: qHTS Assay for Activators of Cytochrome P450 3A4 (AID 885). Also: nearly all actives have a fitted effect of over 65% in size. In short, it runs like this:
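Quantitative HTS format: compounds preincubated with 20nM human CYP3A4 and Luciferin-PPXE substrate at KM, reaction started by NADPH regeneration, stopped after 60 min, luciferase luminescence read 20 min later.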

A short description of test [2]: Confirmation and Secondary Assay for Modulators of Hemoglobin Beta Chain Splicing at IVS2 654 locus (AID 910).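 Also: HeLa cells stably carrying EGFP split by mutant beta-globin IVS2-654 intron; % of control where 0% means no effect.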 The essentials: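 HeLa cells stably expressing EGFP interrupted by β-globin IVS2-654 intron, seeded overnight in Opti-MEM/2% FCS, then treated 2 days at 37 °C. Restored splicing read as total peak GFP intensity per well by laser scanning cytometry (488 nm excitation, 500–520 nm emission); 500 nM antisense PNA as control.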

The nature of test [3]: Confirmation and Secondary Assay for Modulators of Hemoglobin Beta Chain Splicing at IVS2 705 locus (AID 930).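 Also: HeLa cells stably expressing the EGFP-705 splicing reporter; % of control where 0% means no effect.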 In short, it runs like this: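 Restored EGFP fluorescence after 2-day compound exposure reports splicing correction in IVS2-705 EGFP reporter HeLa cells; positive control was 500 nM splice-blocking PNA oligo. Signal measured as well total peak GFP intensity (488 nm excitation).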

A short description of test [4]: qHTS Assay for Lipid Storage Modulators (AID 1519; calls by dose curve; as to activity change, negative = inhibition: % is scaled to controls: 0 for no effect and ±100 for the full control effect). The conditions noted are these: Drosophila S3 cells, BODIPY lipid droplet/cell ratio, laser cytometry, cells loaded with oleic acid; for activity change, negative = inhibition: at 57.5 µM (top of the series). In short, it runs like this: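 Cells seeded at 5,000 per well were treated with compounds over a concentration series and loaded with oleic acid (400 uM, as added). Lipid droplet fluorescence (488 nm excitation, 500-530 nm channel) was read by laser-scanning cytometry and normalized to 20 uM Triacsin C.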
(In qHTS, concentration-response curves come from the screen itself.)

The target of test [5] is Ubiquitin carboxyl-terminal hydrolase 1 (Homo sapiens) (UniProt O94782). Briefly: Inhibitors of USP1/UAF1: Pilot qHTS (AID 504865).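 Also: rhodamine fluorescence freed from ubiquitin-rhodamine substrate followed over time; top concentration of the series differs between compounds; % is scaled to controls: 0 for no effect and ±100 for the full control effect; nearly all actives have a fitted effect of over 35% in size.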 The essentials: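 Deubiquitinase activity followed as kinetic rhodamine fluorescence release from 150 nM Ub-Rho. 1 nM USP1/UAF1 with compound, after 15 min room-temperature preincubation, in HEPES pH 7.8 buffer containing TCEP, EDTA, BSA and Tween-20.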
Ubiquitin carboxyl-terminal hydrolase 1 (Homo sapiens), sequence (O94782 whole entry, looked up): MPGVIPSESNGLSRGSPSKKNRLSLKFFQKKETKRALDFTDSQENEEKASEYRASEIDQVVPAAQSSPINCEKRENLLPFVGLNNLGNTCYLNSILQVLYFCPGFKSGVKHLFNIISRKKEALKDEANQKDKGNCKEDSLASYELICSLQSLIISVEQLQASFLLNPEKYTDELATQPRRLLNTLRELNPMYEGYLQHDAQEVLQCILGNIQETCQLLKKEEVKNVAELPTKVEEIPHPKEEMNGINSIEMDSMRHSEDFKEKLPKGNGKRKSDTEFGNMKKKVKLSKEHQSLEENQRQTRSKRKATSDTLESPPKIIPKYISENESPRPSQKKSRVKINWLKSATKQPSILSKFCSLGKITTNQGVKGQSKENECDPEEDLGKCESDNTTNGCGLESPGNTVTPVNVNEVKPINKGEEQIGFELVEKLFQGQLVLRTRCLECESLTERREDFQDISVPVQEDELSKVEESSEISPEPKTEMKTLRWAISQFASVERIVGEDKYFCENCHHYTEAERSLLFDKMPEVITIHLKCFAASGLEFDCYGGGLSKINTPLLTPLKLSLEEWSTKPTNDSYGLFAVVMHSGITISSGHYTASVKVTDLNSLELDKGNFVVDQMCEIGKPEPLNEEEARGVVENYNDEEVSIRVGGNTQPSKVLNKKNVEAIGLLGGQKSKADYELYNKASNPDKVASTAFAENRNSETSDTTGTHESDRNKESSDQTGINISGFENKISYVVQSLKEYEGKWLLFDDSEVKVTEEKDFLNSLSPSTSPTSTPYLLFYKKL

Setting [6] is: measured here: cell count channel max response.
Setting [7] is: measured here: lipid channel max response.

Cytochrome P450 3A4 (Homo sapiens), sequence (P08684 whole entry, looked up): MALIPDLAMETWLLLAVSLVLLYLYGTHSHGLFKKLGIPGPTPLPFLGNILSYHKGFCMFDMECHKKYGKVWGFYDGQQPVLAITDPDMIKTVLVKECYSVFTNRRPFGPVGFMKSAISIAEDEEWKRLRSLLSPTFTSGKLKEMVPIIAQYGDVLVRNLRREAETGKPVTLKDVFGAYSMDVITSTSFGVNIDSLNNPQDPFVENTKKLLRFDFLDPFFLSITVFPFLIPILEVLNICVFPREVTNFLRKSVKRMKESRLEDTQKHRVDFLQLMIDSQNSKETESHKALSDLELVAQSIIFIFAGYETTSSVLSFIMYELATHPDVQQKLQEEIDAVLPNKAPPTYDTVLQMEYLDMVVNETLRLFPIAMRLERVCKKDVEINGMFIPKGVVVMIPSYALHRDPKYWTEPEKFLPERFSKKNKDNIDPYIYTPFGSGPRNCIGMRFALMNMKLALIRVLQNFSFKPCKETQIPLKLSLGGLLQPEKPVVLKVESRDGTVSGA

In the case of `C=C[C@]1(C)CC(=O)[C@@]2(O)[C@@]3(C)C(O)CCC(C)(C)C3C(O)C(OC(C)=O)[C@@]2(C)O1` (stereo partly specified), the Potency entry in test [1], in test [2], in test [3] and in test [5] was “inactive” each time. Further, the activity change, negative = inhibition in test [4] is 3.86% (inactive). In addition, the max response in test [4] (setting [6]) was determined as 19.4%; in test [4] (setting [7]), 25.9%.

Take `O=C(/C=C/c1ccccc1)OC1CC(O)C2(O)C=CO[C@@H](OC3OC(CO)C(O)C(O)C3O)C12` (stereo partly specified): the Potency result in test [1], in test [2], in test [3] and in test [5] was “inactive” each time. The activity change, negative = inhibition in test [4] is 3.28% (inactive). For the same compound, the max response in test [4] (setting [6]) was -10.8%; in test [4] (setting [7]), 7.13%.

In the case of `Cc1cc(O)c(C=O)c(O)c1C(=O)O`, the Potency entry in test [1], in test [2], in test [3] and in test [5] was “inactive” each time. In test [4], the activity change, negative = inhibition was 3.98% (inactive). Further, the max response is 6.58% in test [4] (setting [6]) and 11.5% in test [4] (setting [7]).

As for `COC(=O)CC1C(C)(C)C2(O)OC34CC2C(=O)[C@@]1(C)C3CC[C@]1(C)C4=CC(=O)OC1c1ccoc1` (stereo partly specified), the Potency result in test [1], in test [2], in test [3] and in test [5] was “inactive” throughout. The activity change, negative = inhibition in test [4] was 4.29% (inactive). Also, the values for the max response in test [4] (setting [6]) and in test [4] (setting [7]) were -0.136% and 8.19%, respectively.

On to `CC(=O)O[C@](C)(CCC=C(C)C)C1CC=C(C)CC1` (stereo partly specified), for which the Potency result in test [1], in test [2], in test [3] and in test [5] was “inactive” each time. In test [4], the activity change, negative = inhibition was 3.31% (inactive). Besides, the max response in test [4] (setting [6]) worked out at 17.9%; in test [4] (setting [7]), 22%.

Take `CC1CC[C@@]2(C(=O)O)CCC3(C)C(=CCC4[C@]5(C)CC(O)C(O)[C@](C)(CO)C5C(O)C[C@@]43C)C2C1C` (stereo partly specified): the Potency result in test [2], in test [3] and in test [5] was “inactive” throughout. Moreover, in test [4], the activity change, negative = inhibition is 7.29% (inactive). Further, the max response in test [4] (setting [6]) is 14.9%; in test [4] (setting [7]) it was 28.6%.

As to `COc1cc(O)c(C)c(O)c1`, the Potency result in test [2], in test [3] and in test [5] was “inactive” each time. In addition, in test [4], the activity change, negative = inhibition is 1.69% (inactive). Besides, the max response in test [4] (setting [6]) came out at 3.91%; in test [4] (setting [7]), 5.62%.

Take `COc1ccc(-c2coc3cc(O)ccc3c2=O)c(OC)c1`: the Potency entry in test [1], in test [2], in test [3] and in test [5] was “inactive” each time. In addition, the activity change, negative = inhibition in test [4] is -0.403% (inactive). For the same compound, the max response in test [4] (setting [6]) worked out at 3.06%; in test [4] (setting [7]), 3.26%.

Consider `NC(Cn1ccc(=O)c(O)c1)C(=O)O` (stereo unspecified), for which the Potency entry in test [2], in test [3] and in test [5] was “inactive” in each case. Besides, in test [4], the activity change, negative = inhibition was 3.76% (inactive). Further, the values for the max response in test [4] (setting [6]) and in test [4] (setting [7]) were 3.01% and 10.8%, respectively.

`CCC(=O)OCC(=O)C1(OC(=O)CC)C(C)CC2C3C(Cl)CC4=CC(=O)C=C[C@@]4(C)C3C(O)C[C@@]21C` (stereo partly specified): the Potency result in test [2], in test [3] and in test [5] was “inactive” in each case. Besides, in test [4], the activity change, negative = inhibition is 4.4% (inactive). Also, the max response was 1.88% in test [4] (setting [6]) and 8.57% in test [4] (setting [7]).

Regarding `Cn1nnnc1SCC1=C(C(=O)O)N2C(=O)C(NC(=O)C(O)c3ccccc3)C2SC1` (stereo unspecified), the Potency result in test [2], in test [3] and in test [5] was “inactive” throughout. For the same compound, in test [4], the activity change, negative = inhibition was 13.2% (inactive). The max response in test [4] (setting [6]) stood at 9.16%; in test [4] (setting [7]) it was 26.7%.

As to `Cc1onc(-c2ccccc2Cl)c1C(=O)NC1C(=O)N2C1SC(C)(C)C2C(=O)O` (stereo unspecified), the Potency result in test [2], in test [3] and in test [5] was “inactive” throughout. The activity change, negative = inhibition in test [4] was 9.93% (inactive). Besides, the max response in test [4] (setting [6]) amounted to 11.3%; in test [4] (setting [7]), 24.6%.

With `O=c1c2ccccc2oc2ccccc12`, the Potency result in test [2], in test [3] and in test [5] was “inactive” throughout. For the same compound, the activity change, negative = inhibition in test [4] is 15% (inactive). Besides, the max response in test [4] (setting [6]) was found to be 9.44%; in test [4] (setting [7]), 28%.

Turning to `COc1cc(-c2oc3cc(O)ccc3c(=O)c2O)ccc1O`, the Potency result in test [1], in test [2], in test [3] and in test [5] was “inactive” in each case. The activity change, negative = inhibition in test [4] was -2.65% (inactive). Also, the max response is -22.8% in test [4] (setting [6]) and -26.5% in test [4] (setting [7]).

In the case of `CCCC1OC2CC3C4CCC5=CC(=O)C=CC5(C)C4C(O)CC3(C)[C@]2(C(=O)CO)O1` (stereo partly specified), the Potency entry in test [1], in test [2], in test [3] and in test [5] was “inactive” in each case. In addition, the activity change, negative = inhibition in test [4] is 8.38% (inactive). Besides, the max response in test [4] (setting [6]) was found to be 24.3%; in test [4] (setting [7]) it was 37.9%.

On to `CC1(C)C(=O)C2C[C@]3(O)C4=CC(=O)OC(c5ccoc5)[C@]4(C)CCC3[C@](C)(C2=O)C1CC(=O)O` (stereo partly specified), for which the Potency entry in test [2], in test [3] and in test [5] was “inactive” each time. Moreover, the activity change, negative = inhibition in test [4] is 3.73% (inactive). For the same compound, the results for the max response in test [4] (setting [6]) and in test [4] (setting [7]) were 1.91% and 6.28%, respectively.

With `Oc1ccc(C2Oc3cc(O)cc(O)c3CC2O)cc1` (stereo unspecified), the Potency result in test [2], in test [3] and in test [5] was “inactive” in each case. For the same compound, the activity change, negative = inhibition in test [4] is 14.6% (inactive). In addition, the values for the max response in test [4] (setting [6]) and in test [4] (setting [7]) were -6.15% and 20.5%, respectively.

For the compound `C[N+](C)(C)CCOP(=O)([O-])OP(=O)(O)OCC1OC(n2ccc(N)nc2=O)C(O)C1O` (stereo unspecified), the Potency result in test [2], in test [3] and in test [5] was “inactive” throughout. Also, the activity change, negative = inhibition in test [4] is 5.88% (inactive). Also, the figures for the max response in test [4] (setting [6]) and in test [4] (setting [7]) were 9.36% and 16.8%, respectively.

Turning to `CC(=O)OCC(=O)[C@@]12OC(C)(C)OC1CC1C3CC(F)C4=CC(=O)C=C[C@@]4(C)[C@@]3(F)C(O)C[C@]12C` (stereo partly specified), the Potency result in test [2], in test [3] and in test [5] was “inactive” each time. Also, the activity change, negative = inhibition in test [4] is 5.49% (inactive). The max response in test [4] (setting [6]) was 3.91%; in test [4] (setting [7]), 12.9%.

On to `CC1(C)SC2C(NC(=O)COc3ccccc3)C(=O)N2C1C(=O)O` (stereo unspecified), for which the Potency entry in test [2], in test [3] and in test [5] was “inactive” throughout. The activity change, negative = inhibition in test [4] is 3.45% (inactive). The max response in test [4] (setting [6]) came to 17.3%; in test [4] (setting [7]), 22.6%.

Regarding `O=C(CCc1ccc(O)cc1)c1c(O)cc(O)cc1O[C@H]1OC(CO)C(O)C(O)C1O` (stereo partly specified), the Potency result in test [1], in test [2], in test [3] and in test [5] was “inactive” throughout. In addition, in test [4], the activity change, negative = inhibition is 6.17% (inactive). For the same compound, the max response is 25.3% in test [4] (setting [6]) and 27.2% in test [4] (setting [7]).

`CCOC(=O)C(CCc1ccccc1)NC(C)C(=O)N1C(C(=O)O)CC2CCCC21` (stereo unspecified): the Potency entry in test [2], in test [3] and in test [5] was “inactive” throughout. For the same compound, in test [4], the activity change, negative = inhibition is 8.81% (inactive). The max response in test [4] (setting [6]) was 13.5%; in test [4] (setting [7]), 25.8%.

With `CC(C)(C)NC[C@@H](O)COc1nsnc1N1CCOCC1`, the Potency result in test [2], in test [3] and in test [5] was “inactive” throughout. In addition, the activity change, negative = inhibition in test [4] is 13.4% (inactive). Further, the max response was found to be 16.2% in test [4] (setting [6]) and 36.5% in test [4] (setting [7]).

Take `Oc1ccc2c(c1)OC(c1ccc(O)c(O)c1)C(O)C2` (stereo unspecified): the Potency result in test [1], in test [2], in test [3] and in test [5] was “inactive” in each case. Besides, the activity change, negative = inhibition in test [4] was 6.52% (inactive). Also, the max response in test [4] (setting [6]) was -5.73%; in test [4] (setting [7]) it was 1.34%.

Regarding `CC(=O)OC1C(=O)[C@@]2(C)C(O)CC3OC[C@]3(OC(C)=O)C2C(OC(=O)c2ccccc2)[C@]2(O)CC(OC(=O)C(O)C(NC(=O)c3ccccc3)c3ccccc3)C(C)=C1C2(C)C` (stereo partly specified), the Potency result in test [2], in test [3] and in test [5] was “inactive” each time. The activity change, negative = inhibition in test [4] was -3.78% (inactive). In addition, the max response in test [4] (setting [6]) is 1.34%; in test [4] (setting [7]) it was -0.503%.

Turning to `COC1C(O)CC(=O)OC(C)C/C=C/C=C/[C@@H](OC2CCC(N(C)C)C(C)O2)C(C)C[C@@H](CC=O)[C@@H]1O[C@H]1OC(C)[C@H](O[C@@H]2C[C@@](C)(O)C(O)C(C)O2)C(N(C)C)C1O` (stereo partly specified), the Potency entry in test [2], in test [3] and in test [5] was “inactive” in each case. In test [4], the activity change, negative = inhibition was 4.53% (inactive). In addition, the max response in test [4] (setting [6]) was 15.4%; in test [4] (setting [7]), 26.5%.
